Data from PubChem BioAssay AID1159580 (chemical genetic matrix, 2015).
Where “and” joins values, the source holds several entries; their conditions need not be identical. Identical values can stand only once. Screen size: about 5,500 compounds; about 2,000 (36%) were called active. Not shown: some 18% with an inconclusive outcome. Cut-off read from the data, not from the text of the source: active = normalized growth mostly below about 0.91 (no sharp cut-off); inconclusive = no clear call, values can overlap the other calls; inactive = mostly above about 0.92. This is one part of the list.

Experiment: chemical genetic growth profiling, strain panel (AID 1159580);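 note: tested at 20 µM; growth read once vehicle control cultures reached saturation at 30 °C; 1 = growth at the plate median or of vehicle wells; lower values mean less growth of the strain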
Conditions: S. cerevisiae deletion strains, growth OD

Measured: normalized growth

Oc1ccc(/C=C/c2cc(O)cc(O)c2)cc1
0.892 (active) and 0.981 (inactive): locus YHR030C, strain SLT2, stronger effect = lower value
active: locus YDL192W, strain arf1, stronger effect = lower value 0.865 | locus YDR101C, strain arx1, stronger effect = lower value 0.873 | locus YDR137W, strain rgp1, stronger effect = lower value 0.681 | locus YDR195W, strain ref2 1.18 [resistant] | locus YDR502C, strain sam2, stronger effect = lower value 0.895 | locus YGL078C, strain dbp3, stronger effect = lower value 0.895 | locus YGL086W, strain mad1, stronger effect = lower value 0.897 | locus YKL009W, strain mrt4, stronger effect = lower value 0.779 | locus YKR001C, strain vps1, stronger effect = lower value 0.692 | locus YLR262C, strain YPT6 (second series), stronger effect = lower value 0.822 | locus YLR371W, strain rom2, stronger effect = lower value 0.766 | locus YLR418C, strain cdc73, stronger effect = lower value 0.686 | locus YMR307W, strain GAS1, stronger effect = lower value 0.538 | locus YNR052C, strain pop2, stronger effect = lower value 0.833 | locus YOL147C, strain pex11, stronger effect = lower value 0.926 | locus YOR184W, strain ser1, stronger effect = lower value 0.729 | locus YPR163C, strain tif3, stronger effect = lower value 0.909 | strain wtn01, stronger effect = lower value 0.895
0.406 (active) and 1.01 (inactive): locus YJL095W, strain BCK1, stronger effect = lower value
inactive: locus YAL013W, strain DEP1, stronger effect = lower value 0.972 and 1.02 | locus YAL021C, strain ccr4, stronger effect = lower value 0.995 | locus YAL026C, strain drs2, stronger effect = lower value 0.978 | locus YAL030W, strain snc1, stronger effect = lower value 0.99 | locus YAL040C, strain CLN3, stronger effect = lower value 0.987 | locus YBL061C, strain skt5, stronger effect = lower value 0.992 | locus YBR009C, strain hhf1, stronger effect = lower value 0.968 | locus YBR021W, strain FUR4, stronger effect = lower value 0.961 | locus YBR023C, strain chs3, stronger effect = lower value 0.99 | locus YBR171W, strain sec66, stronger effect = lower value 1.01 | locus YBR229C, strain ROT2, stronger effect = lower value 1.02 | locus YBR231C, strain swc5, stronger effect = lower value 0.988 | locus YBR279W, strain paf1, stronger effect = lower value 0.988 | locus YCL011C, strain gbp2, stronger effect = lower value 0.996 | locus YCL016C, strain dcc1, stronger effect = lower value 0.99 | locus YCL029C, strain bik1, stronger effect = lower value 0.929 | locus YCL061C, strain MRC1 (second series), stronger effect = lower value 0.987 | locus YCL061C, strain MRC1, stronger effect = lower value 0.99 | locus YCL069W, strain vba3, stronger effect = lower value 1.01 | locus YCR088W, strain abp1, stronger effect = lower value 1 | locus YDL005C, strain med2, stronger effect = lower value 0.999 | locus YDL035C, strain GPR1, stronger effect = lower value 0.939 | locus YDL040C, strain nat1, stronger effect = lower value 0.982 | locus YDL074C, strain BRE1, stronger effect = lower value 0.867 | locus YDL101C, strain DUN1, stronger effect = lower value 0.999 | locus YDL134C, strain PPH21, stronger effect = lower value 0.982 | locus YDL185W, strain tfp1, stronger effect = lower value 0.939 | locus YDR001C, strain nth1, stronger effect = lower value 0.999 | locus YDR069C, strain doa4, stronger effect = lower value 0.988 | locus YDR150W, strain NUM1, stronger effect = lower value 0.985 | locus YDR159W, strain sac3, stronger effect = lower value 0.954 | locus YDR162C, strain NBP2, stronger effect = lower value 0.948 | locus YDR297W, strain sur2, stronger effect = lower value 0.977 | locus YDR318W, strain mcm21, stronger effect = lower value 0.983 | locus YDR334W, strain swr1, stronger effect = lower value 0.997 | locus YDR335W, strain msn5, stronger effect = lower value 1.01 | locus YDR363W, strain ESC2, stronger effect = lower value 1.01 | locus YDR388W, stronger effect = lower value 0.962 | locus YDR392W, strain spt3, stronger effect = lower value 0.842 | locus YEL003W, strain gim4, stronger effect = lower value 0.992 | locus YEL037C, strain rad23, stronger effect = lower value 1.01 | locus YEL061C, strain CIN8 (second series), stronger effect = lower value 1.01 | locus YEL061C, strain CIN8, stronger effect = lower value 0.986 | locus YER002W, strain NOP16, stronger effect = lower value 0.98 | locus YER015W, strain faa2, stronger effect = lower value 0.986 | locus YER016W, strain bim1, stronger effect = lower value 0.994 | locus YER110C, stronger effect = lower value 0.98 | locus YER111C, strain swi4, stronger effect = lower value 1.01 | locus YER155C, strain BEM2 (second series), stronger effect = lower value 0.986 | locus YER155C, strain BEM2, stronger effect = lower value 1.02 | locus YER167W, strain BCK2, stronger effect = lower value 1.01 | locus YFR010W, strain ubp6, stronger effect = lower value 0.984 | locus YGL167C, strain pmr1, stronger effect = lower value 0.978 | locus YGL173C, strain kem1, stronger effect = lower value 0.994 | locus YGL227W, strain vid30, stronger effect = lower value 0.991 | locus YGL240W, strain doc1, stronger effect = lower value 1 | locus YGL248W, strain PDE1, stronger effect = lower value 0.965 | locus YGL253W, strain hxk2, stronger effect = lower value 0.968 | locus YGR078C, strain PAC10, stronger effect = lower value 0.959 | locus YGR135W, strain pre9, stronger effect = lower value 0.936 | locus YGR252W, strain gcn5, stronger effect = lower value 0.853 | locus YHR013C, strain ard1, stronger effect = lower value 1.04 | locus YHR027C, strain rpn1, stronger effect = lower value 0.989 | locus YHR079C, strain IRE1 (second series), stronger effect = lower value 0.981 | locus YHR079C, strain IRE1, stronger effect = lower value 0.978 | locus YHR094C, strain hxt1, stronger effect = lower value 0.981 | locus YHR129C, strain ARP1, stronger effect = lower value 0.972 | locus YHR142W, strain chs7, stronger effect = lower value 0.987 | locus YHR200W, strain rpn10, stronger effect = lower value 0.93 | locus YIL066C, strain RNR3, stronger effect = lower value 0.987 | locus YIL073C, strain SPO22, stronger effect = lower value 0.896 | locus YIL125W, strain kgd1, stronger effect = lower value 0.952 | locus YIR030C, strain dcg1, stronger effect = lower value 0.964 | locus YJL092W, strain hpr5, stronger effect = lower value 0.995 | locus YJL095W, strain BCK1 (second series), stronger effect = lower value 0.987 | locus YJL115W, strain asf1, stronger effect = lower value 1 | locus YJL129C, strain trk1, stronger effect = lower value 0.903 | locus YJL134W, strain LCB3, stronger effect = lower value 1.01 | locus YJL154C, strain vps35, stronger effect = lower value 1 | locus YJL164C, strain tpk1, stronger effect = lower value 1.01 | locus YJL166W, strain qcr8, stronger effect = lower value 0.998 | locus YJL168C, strain set2, stronger effect = lower value 0.973 | locus YJL187C, strain SWE1 (second series), stronger effect = lower value 0.934 | locus YJL187C, strain SWE1, stronger effect = lower value 0.986 | locus YJR043C, strain POL32, stronger effect = lower value 0.946 | locus YJR066W, strain TOR1, stronger effect = lower value 0.939 | locus YJR075W, strain HOC1, stronger effect = lower value 0.986 and 1.01 | locus YKL068W, stronger effect = lower value 0.977 | locus YKL085W, strain MDH1 (second series), stronger effect = lower value 0.982 | locus YKL085W, strain MDH1, stronger effect = lower value 0.982 | locus YKL160W, strain elf1, stronger effect = lower value 1 | locus YKL190W, strain CNB1, stronger effect = lower value 0.992 | locus YKR026C, strain gcn3, stronger effect = lower value 0.991 | locus YKR091W, strain srl3, stronger effect = lower value 0.995 | locus YLL001W, strain dnm1, stronger effect = lower value 1.01 | locus YLL026W, stronger effect = lower value 0.99 | locus YLL041C, strain sdh2, stronger effect = lower value 0.991 | locus YLR027C, strain aat2, stronger effect = lower value 0.994 | locus YLR039C, strain RIC1, stronger effect = lower value 0.87 | locus YLR058C, strain SHM2, stronger effect = lower value 0.972 | locus YLR102C, strain apc9, stronger effect = lower value 0.997 | locus YLR113W, strain HOG1, stronger effect = lower value 1.04 | locus YLR221C, strain rsa3, stronger effect = lower value 0.972 | locus YLR258W, strain gsy2, stronger effect = lower value 0.986 | locus YLR262C, strain YPT6, stronger effect = lower value 0.877 | locus YLR268W, strain sec22, stronger effect = lower value 0.894 | locus YLR320W, strain mms22, stronger effect = lower value 0.971 | locus YLR330W, strain CHS5, stronger effect = lower value 0.998 | locus YLR342W, strain FKS1 (second series), stronger effect = lower value 0.946 | locus YLR342W, strain FKS1, stronger effect = lower value 0.993 | locus YLR357W, strain rsc2, stronger effect = lower value 0.976 | locus YLR370C, strain arc18, stronger effect = lower value 1.01 | locus YLR384C, strain iki3, stronger effect = lower value 0.996 | locus YML016C, strain PPZ1, stronger effect = lower value 0.993 | locus YML032C, strain rad52, stronger effect = lower value 0.938 | locus YML120C, strain ndi1, stronger effect = lower value 0.956 | locus YML124C, strain tub3, stronger effect = lower value 0.993 | locus YMR058W, strain fet3, stronger effect = lower value 0.975 | locus YMR078C, strain ctf18, stronger effect = lower value 0.96 | locus YMR125W, strain sto1, stronger effect = lower value 0.999 | locus YMR129W, stronger effect = lower value 0.996 | locus YMR205C, strain PFK2, stronger effect = lower value 0.976 | locus YMR223W, strain ubp8, stronger effect = lower value 0.923 | locus YMR231W, strain pep5, stronger effect = lower value 1 | locus YMR263W, strain SAP30, stronger effect = lower value 0.997 | locus YNL067W, strain RPL9B, stronger effect = lower value 0.979 | locus YNL071W, strain lat1, stronger effect = lower value 0.988 | locus YNL175C, strain NOP13, stronger effect = lower value 0.958 | locus YNL183C, strain NPR1, stronger effect = lower value 0.962 | locus YNL197C, strain WHI3, stronger effect = lower value 0.966 | locus YNL209W, strain ssb2, stronger effect = lower value 0.979 | locus YNL224C, strain SQS1, stronger effect = lower value 0.974 | locus YNL233W, strain BNI4, stronger effect = lower value 0.924 | locus YNL248C, strain rpa49, stronger effect = lower value 0.983 | locus YNL250W, strain rad50, stronger effect = lower value 0.971 | locus YNL271C, strain bni1, stronger effect = lower value 0.951 | locus YNL298W, strain CLA4, stronger effect = lower value 0.92 | locus YNL307C, strain MCK1, stronger effect = lower value 0.99 | locus YNL322C, strain KRE1 (second series), stronger effect = lower value 0.998 | locus YNR049C, strain mso1, stronger effect = lower value 1.01 | locus YOL012C, strain htz1 0.774 | locus YOR001W, strain rrp6, stronger effect = lower value 0.985 | locus YOR061W, strain CKA2, stronger effect = lower value 0.995 | locus YOR069W, strain VPS5, stronger effect = lower value 0.998 | locus YOR070C, strain gyp1, stronger effect = lower value 0.986 | locus YOR080W, strain dia2, stronger effect = lower value 0.994 | locus YOR083W, strain WHI5 (second series), stronger effect = lower value 0.98 | locus YOR083W, strain WHI5, stronger effect = lower value 0.965 | locus YOR106W, strain vam3, stronger effect = lower value 0.982 | locus YOR136W, strain idh2, stronger effect = lower value 0.965 | locus YOR144C, strain elg1, stronger effect = lower value 0.963 | locus YOR231W, strain MKK1, stronger effect = lower value 0.98 | locus YOR265W, strain rbl2, stronger effect = lower value 0.985 | locus YOR270C, strain vph1, stronger effect = lower value 0.963 | locus YOR290C, strain snf2, stronger effect = lower value 0.95 | locus YOR316C, strain cot1, stronger effect = lower value 0.982 | locus YPL051W, strain arl3, stronger effect = lower value 0.983 | locus YPL055C, strain LGE1, stronger effect = lower value 0.894 | locus YPL078C, strain atp4, stronger effect = lower value 0.994 | locus YPL106C, strain sse1, stronger effect = lower value 1.02 | locus YPL240C, strain hsp82, stronger effect = lower value 0.988 | locus YPL241C, strain CIN2, stronger effect = lower value 0.985 | locus YPL256C, strain CLN2, stronger effect = lower value 0.975 | locus YPR119W, strain clb2, stronger effect = lower value 0.981 | locus YPR141C, strain kar3, stronger effect = lower value 0.973 | locus YPR167C, strain met16, stronger effect = lower value 0.978
